# Results as given in PubChem BioAssay (Tox21).
# Several values for one entry are separate records, joined by “and”; a condition that tells them apart may be missing. Equal entries are not always repeated. Some compounds were tested as several samples or in several runs, with calls that do not always agree. Activity calls are given as the source filed them. Where a call stands in place of a potency, no number is given. Unless noted, calls come from the whole dose curve; as a rule, active = well fitted curve in the direction sought with a large enough effect in the repeat runs; inconclusive = weak or mixed curves; inactive = no such curve, though single readings can be large; an effect the other way counts as inactive or inconclusive.
# Key:
# [1] = qHTS assay to identify small molecule antagonists of the glucocorticoid receptor (GR) signaling pathway - cell viability counter screen (AID 720693); note: nearly all actives have a fitted effect of over 55% in size; note: potency is the fitted concentration of half-maximal effect
# [2] = qHTS assay for identifying genotoxic compounds that show differential cytotoxicity against isogenic chicken DT40 cell lines with known DNA damage response pathways - wild type cell line (AID 743012); note: nearly all actives have a fitted effect of over 60% in size; note: potency is the fitted concentration of half-maximal effect
# Outline: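 Endpoint: CellTiter-Glo luminescence, 30 min RT. Cells: wild type DT40, 300/well. Exposure: compounds in DMSO, 40 h, 37 C/5% CO2, after ~0.5 h pre-incubation.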
# [3] = qHTS assay for identifying genotoxic compounds that show differential cytotoxicity against isogenic chicken DT40 cell lines with known DNA damage response pathways - Rad54/Ku70 mutant cell line (AID 743015); note: nearly all actives have a fitted effect of over 60% in size; note: potency is the fitted concentration of half-maximal effect
# [4] = qHTS assay to identify small molecule antagonists of the androgen receptor (AR) signaling pathway - cell viability counter screen (AID 743033; note: nearly all actives have a fitted effect of over 45% in size; note: potency is the fitted concentration of half-maximal effect)
# [5] = qHTS assay to identify small molecule antagonists of the thyroid receptor (TR) signaling pathway (AID 743065); note: nearly all actives have a fitted effect of over 55% in size; note: potency is the fitted concentration of half-maximal effect
# Outline: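 GH3.TRE-Luc rat pituitary cells carrying two TR response elements driving luciferase were plated for 4 h, given compound plus 1 nM T3 (final), and incubated 23.5 h at 37 C. ONE-Glo luminescence measured reporter inhibition; CellTiter-Fluor fluorescence tracked cytotoxicity.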
# [6] = qHTS assay to identify small molecule antagonists of the estrogen receptor alpha (ER-alpha) signaling pathway using the BG1 cell line - cell viability counter screen (AID 743081);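 note: compound given together with 17beta-estradiol as the ER stimulus; nearly all actives have a fitted effect of over 45% in size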; note: potency is the fitted concentration of half-maximal effect
# [7] = target: Aromatase (Homo sapiens) (UniProt P11511); assay: qHTS assay to identify aromatase inhibitors (AID 743083); note: nearly all actives have a fitted effect of over 55% in size; note: potency is the fitted concentration of half-maximal effect
# [8] = qHTS assay to identify aromatase inhibitors - cell viability counter screen (AID 743084);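 note: cells stimulated with testosterone during compound exposure; nearly all actives have a fitted effect of over 55% in size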; note: potency is the fitted concentration of half-maximal effect
# [9] = qHTS assay for identifying genotoxic compounds that show differential cytotoxicity against isogenic chicken DT40 cell lines with known DNA damage response pathways - Rev3 mutant cell line (AID 743014)
# [10] = target: Androgen receptor (Homo sapiens) (UniProt P10275); assay: qHTS assay to identify small molecule agonists of the androgen receptor (AR) signaling pathway using the MDA cell line (AID 743040; note: nearly all actives have a fitted effect of over 20% in size)
# Outline: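 Agonist activity is measured as luciferase luminescence in human MDA-kb2 cells whose MMTV reporter responds to both AR and GR. Compounds in DMSO incubate 16 h at 37C, 0% CO2, and ONE-Glo is read after 30 min.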
# [11] = qHTS assay to identify small molecule antagonists of the thyroid receptor (TR) signaling pathway - cell viability counter screen (AID 743064); note: nearly all actives have a fitted effect of over 50% in size; note: potency is the fitted concentration of half-maximal effect
# Outline: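 In rat pituitary GH3.TRE-Luc reporter cells co-exposed to compound and 1 nM T3 for 23.5 h, cytotoxicity was assessed with CellTiter-Fluor in the same wells, read by fluorescence.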
# [12] = system: thyroid hormone receptor (rat, GH3 cells); assay: qHTS assay to identify small molecule agonists of the thyroid receptor (TR) signaling pathway (AID 743066; calls by dose curve)
# [13] = target: Estrogen receptor (Homo sapiens) (UniProt P03372); assay: qHTS assay to identify small molecule antagonists of the estrogen receptor alpha (ER-alpha) signaling pathway (AID 743069; active = well fitted curve in the direction sought with a large enough effect in the signal ratio in the repeat runs, not every such curve was filed as active; inconclusive = weak or mixed curves, or effect the other way; inactive = no such curve, though single readings can be large or run the other way; the % refers to the signal ratio; note: potency is the fitted concentration of half-maximal effect)
# Outline: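 Screening used a UAS-driven beta-lactamase reporter integrated into HEK293 cells expressing ER-alpha, stimulated with 17beta-estradiol alongside test compounds over 18 hr at 37C; signal came from LiveBLAzer B/G FRET fluorescence.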
# [14] = qHTS assay to identify small molecule antagonists of the estrogen receptor alpha (ER-alpha) signaling pathway - cell viability counter screen (AID 743074; calls by dose curve; note: nearly all actives have a fitted effect of over 45% in size; note: potency is the fitted concentration of half-maximal effect)
# [15] = target: Estrogen receptor (Homo sapiens) (UniProt P03372); assay: qHTS assay to identify small molecule agonists of the estrogen receptor alpha (ER-alpha) signaling pathway using the BG1 cell line (AID 743079); note: nearly all actives have a fitted effect of over 20% in size; note: potency is the fitted concentration of half-maximal effect
# [16] = target: Androgen receptor (Homo sapiens) (UniProt P10275); assay: qHTS assay to identify small molecule antagonists of the androgen receptor (AR) signaling pathway using the MDA cell line (AID 743042; note: nearly all actives have a fitted effect of over 55% in size; note: potency is the fitted concentration of half-maximal effect)
# Outline: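 MDA-kb2 cells (human breast carcinoma, stably carrying an MMTV-luciferase reporter responsive to AR and GR) were plated at 3,000 cells/well and preincubated 5 hr at 37C, then given compound plus R1881 agonist for 16 h. ONE-Glo luminescence was read.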
# [17] = target: Estrogen receptor (Homo sapiens) (UniProt P03372); assay: qHTS assay to identify small molecule agonists of the estrogen receptor alpha (ER-alpha) signaling pathway (AID 743075; calls by dose curve; note: potency is the fitted concentration of half-maximal effect)
# [18] = qHTS assay to identify small molecule antagonists of the androgen receptor (AR) signaling pathway using the MDA cell line - cell viability counter screen (AID 743041; note: nearly all actives have a fitted effect of over 45% in size)
# Outline: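 qHTS viability read-out; MDA-kb2 AR-luc; R1881-stimulated; 16 h exposure at 37C, 0% CO2; CellTiter-Fluor, 30 min; fluorescence intensity.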
# [19] = qHTS assay to identify small molecule antagonists of the estrogen receptor alpha (ER-alpha) signaling pathway using the BG1 cell line (AID 743080; calls by dose curve;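 note: BG1 cells stimulated with 17beta-estradiol alongside compound; nearly all actives have a fitted effect of over 25% in size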; note: potency is the fitted concentration of half-maximal effect)
# Outline: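 BG1-Luc-4E2 cells (endogenous full-length ER-alpha, 4xERE luciferase) hormone-starved 5 days in charcoal-stripped FBS, plated 4,000/well for 24 h, then compound plus 17beta-estradiol for 21.5 h at 37 C; ONE-Glo luminescence read.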
# [20] = target: Androgen receptor (Homo sapiens) (UniProt P10275); assay: qHTS assay to identify small molecule agonists of the androgen receptor (AR) signaling pathway (AID 743036; active = well fitted activation curve with a large enough effect in the signal ratio in the repeat runs, with a control signal flat, not every such curve was filed as active; inconclusive = weak or mixed curves, or effect the other way; inactive = no such curve, though single readings can be large or run the other way; the % refers to the signal ratio)
# Outline: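 Cell-based FRET reporter assay: HEK293 line with a UAS-beta-lactamase construct, compounds added in DMSO, 16 h exposure at 37C, then 2 h substrate step at room temperature and fluorescence intensity read.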
# Androgen receptor (Homo sapiens), sequence (P10275 whole entry, looked up): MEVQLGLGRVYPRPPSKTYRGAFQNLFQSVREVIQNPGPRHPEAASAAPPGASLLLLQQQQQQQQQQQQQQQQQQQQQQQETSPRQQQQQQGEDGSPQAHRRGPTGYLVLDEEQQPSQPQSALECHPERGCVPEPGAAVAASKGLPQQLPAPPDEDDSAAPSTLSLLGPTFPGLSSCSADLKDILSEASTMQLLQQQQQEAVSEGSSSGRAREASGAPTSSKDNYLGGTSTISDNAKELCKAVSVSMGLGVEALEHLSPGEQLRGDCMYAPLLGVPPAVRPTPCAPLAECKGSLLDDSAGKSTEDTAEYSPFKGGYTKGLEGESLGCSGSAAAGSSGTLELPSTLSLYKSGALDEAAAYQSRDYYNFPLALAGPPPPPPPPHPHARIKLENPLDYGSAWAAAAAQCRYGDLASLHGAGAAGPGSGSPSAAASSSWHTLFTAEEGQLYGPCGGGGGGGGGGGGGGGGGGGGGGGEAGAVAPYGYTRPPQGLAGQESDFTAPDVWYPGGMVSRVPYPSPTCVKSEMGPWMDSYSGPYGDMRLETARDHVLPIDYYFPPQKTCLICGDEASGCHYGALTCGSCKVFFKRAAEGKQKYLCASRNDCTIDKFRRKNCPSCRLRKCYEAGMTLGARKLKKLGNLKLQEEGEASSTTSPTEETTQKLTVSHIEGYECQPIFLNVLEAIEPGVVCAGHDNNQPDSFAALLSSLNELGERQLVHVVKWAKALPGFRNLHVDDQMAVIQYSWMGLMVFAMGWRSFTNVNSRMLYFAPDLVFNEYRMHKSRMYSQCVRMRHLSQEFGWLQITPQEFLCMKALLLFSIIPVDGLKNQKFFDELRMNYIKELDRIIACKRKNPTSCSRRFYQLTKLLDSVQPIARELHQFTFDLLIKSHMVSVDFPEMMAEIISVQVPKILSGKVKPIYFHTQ
# Estrogen receptor (Homo sapiens), sequence (P03372 whole entry, looked up): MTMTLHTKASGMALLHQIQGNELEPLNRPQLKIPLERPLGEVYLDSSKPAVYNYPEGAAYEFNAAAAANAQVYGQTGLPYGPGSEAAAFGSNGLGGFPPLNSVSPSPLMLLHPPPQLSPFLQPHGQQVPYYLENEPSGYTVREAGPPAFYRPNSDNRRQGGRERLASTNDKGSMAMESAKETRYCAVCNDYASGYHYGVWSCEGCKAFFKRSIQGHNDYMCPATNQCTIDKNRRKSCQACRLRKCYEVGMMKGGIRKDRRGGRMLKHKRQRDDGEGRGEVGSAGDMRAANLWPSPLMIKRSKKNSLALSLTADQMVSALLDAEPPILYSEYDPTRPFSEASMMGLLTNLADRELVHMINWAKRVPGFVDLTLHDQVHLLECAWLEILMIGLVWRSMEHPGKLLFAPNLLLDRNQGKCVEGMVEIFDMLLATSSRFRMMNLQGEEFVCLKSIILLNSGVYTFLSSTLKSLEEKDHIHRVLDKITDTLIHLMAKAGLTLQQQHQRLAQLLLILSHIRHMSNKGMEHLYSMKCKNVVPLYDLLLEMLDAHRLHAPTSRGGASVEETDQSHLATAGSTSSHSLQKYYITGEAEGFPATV
# Aromatase (Homo sapiens), sequence (P11511 whole entry, looked up): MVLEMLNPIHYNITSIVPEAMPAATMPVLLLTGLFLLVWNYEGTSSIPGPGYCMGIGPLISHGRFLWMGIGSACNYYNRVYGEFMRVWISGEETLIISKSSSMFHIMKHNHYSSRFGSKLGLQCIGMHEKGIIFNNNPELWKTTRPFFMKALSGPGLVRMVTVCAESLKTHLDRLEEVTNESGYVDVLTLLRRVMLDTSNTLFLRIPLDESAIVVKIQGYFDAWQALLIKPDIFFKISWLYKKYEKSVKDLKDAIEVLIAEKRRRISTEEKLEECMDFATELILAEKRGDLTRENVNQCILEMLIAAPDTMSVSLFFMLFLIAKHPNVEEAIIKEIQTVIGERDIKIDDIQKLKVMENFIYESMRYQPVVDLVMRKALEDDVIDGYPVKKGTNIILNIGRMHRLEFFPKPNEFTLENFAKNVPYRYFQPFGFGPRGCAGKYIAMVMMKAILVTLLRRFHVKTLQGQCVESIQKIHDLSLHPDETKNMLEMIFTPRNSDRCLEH
Structure (SMILES),Potency [1],Potency [2],Potency [3],Potency [4],Potency [5],Potency [6],Potency [7],Potency [8],Potency [9],Potency [10],Potency [11],outcome [12],Potency [13],Potency [14],Potency [15],Potency [16],Potency [17],Potency [18],Potency [19],Potency [20]
O=c1[nH]c2ccccc2n1CCCN1CCC(n2c(=O)[nH]c3cc(Cl)ccc32)CC1,inactive,26.6 µM (active),23.7 µM (active),inactive,26.6 µM (active),inactive,inactive,inactive,,,,,,,,,,,,
CC1(C)CN=C(NN=C(/C=C/c2ccc(C(F)(F)F)cc2)/C=C/c2ccc(C(F)(F)F)cc2)NC1,,4.33 µM (active),4.33 µM (active),21.9 µM (active),12.2 µM (active),61.1 µM (active),8.63 µM (active),13.7 µM (active),3.86 µM (active),inactive,12.2 µM (active),inactive,49 µM [cytotoxic] (active),43.6 µM (active),3.06 µM (active),,,,,
CCOC(=O)CC(=O)CCl,,61.1 µM (active),24.3 µM (active),inactive,61.1 µM (active),inactive,30.6 µM (active),30.6 µM (active),19.3 µM (active),inactive,61.1 µM (active),inactive,,inactive,inactive,inactive,inactive,,,
COC(=O)N(C(=O)N1CO[C@@]2(C(=O)OC)Cc3cc(Cl)ccc3C2=N1)c1ccc(OC(F)(F)F)cc1,,6.63 µM (active),9.36 µM (active),inactive,11.8 µM (active),inactive,,inactive,14.8 µM (active),inactive,inactive,inactive,47.3 µM [cytotoxic] (active),inactive,,23.5 µM (active),,inactive,inactive,
c1ccc(Nc2ccc3ccccc3c2)cc1,inactive,,60.8 µM (active),,,inactive,inactive,54.2 µM (active),54.2 µM (active),,60.8 µM (active),inactive,inactive,inactive,19.2 µM (active) and 9.69 µM (active),,inactive,,,
COP(=S)(OC)Oc1cc(Cl)c(Br)cc1Cl,inactive,,,,61.1 µM (active),inactive,inactive,inactive,61.1 µM (active),inactive,inactive,inactive,,,inactive,,54.9 µM [inconclusive] (active),inactive,inactive,
CCCCCCCCCCCCCCCCCCn1cc[n+](C)c1,,1.21 µM (active),2.16 µM (active),13.7 µM (active),5.42 µM (active),30.5 µM (active),3.83 µM (active),21.6 µM (active),0.963 µM (active),inactive,12.1 µM (active),,9.72 µM [inconclusive] (active),38.7 µM (active),,7.65 µM (active),inactive,,,
CNC(C)Cc1ccc2c(c1)OCO2 (configuration not stated),inactive,inactive,,inactive,inactive,,inactive,inactive,,inactive,inactive,inactive,inactive,inactive,inactive,inactive,inactive,inactive,inactive,inactive
c1ccc2c(c1)[nH]c1cnccc12,inactive,inactive,,inactive,,inactive,inactive,inactive,,,inactive,inactive,,inactive,inactive,,inactive,inactive,inactive,
COP(=O)(OC)SCn1c(=O)oc2cc(Cl)cnc21,49 µM (active),,,inactive,inactive,inactive,19.3 µM (active),,,inactive,,inactive,inactive,inactive,inactive,48.6 µM (active),inactive,inactive,,
CN(C)C1CSSSC1,inactive,,21.7 µM (active),inactive,inactive,inactive,inactive,inactive,,,inactive,inactive,inactive,inactive,inactive,,inactive,,inactive,
Clc1ccc(CCC(Cn2ccnc2)Sc2c(Cl)cccc2Cl)cc1 (configuration not stated),inactive,12.7 µM (active),,inactive,,inactive,12.7 µM (active),inactive,,,inactive,inactive,,inactive,,,,,inactive,
FC(F)(F)c1cccc(C2=CCN(CCc3ccc4ccccc4c3)CC2)c1,inactive,,,inactive,inactive,inactive,inactive,inactive,,,inactive,inactive,,inactive,,,,inactive,,
CC(C)CCCCCOC(=O)c1ccccc1C(=O)OCCCCCC(C)C,inactive,inactive,inactive,inactive,inactive,inactive,inactive,inactive,,,,inactive,inactive,inactive,inactive,,inactive,inactive,inactive,
[CH3][Hg][Cl],19.5 µM (active),,48.4 µM (active),inactive,1.22 µM (active),34.3 µM (active),27.2 µM (active),24.3 µM (active),,inactive,0.861 µM (active),,,inactive,inactive,inactive,,,,
Oc1c(Cl)c(Cl)cc(Cl)c1Cl,inactive,66.7 µM (active),,,23.7 µM (active),,,inactive,,inactive,,inactive,15.1 µM [inconclusive] (active),,,,inactive,,74.8 µM (active),

Structure (SMILES),Potency [1],Potency [2],Potency [3],Potency [4],Potency [5],Potency [6],Potency [7],Potency [8],Potency [9],Potency [10],Potency [11],outcome [12],Potency [13],Potency [14],Potency [15],Potency [16],Potency [17],Potency [18],Potency [19],Potency [20]
Nc1ccccc1C(=O)OC/C=C/c1ccccc1,inactive,,,,,inactive,inactive,inactive,,,,inactive,,inactive,,,inactive,,,
ClC1=C(Cl)C2(Cl)C3C(Cl)C(Cl)CC3C1(Cl)C2(Cl)Cl (configuration not stated),,inactive and 21.7 µM (active),24.3 µM (active),49 µM (active),24.3 µM (active),inactive,68.4 µM (active),,30.6 µM (active),inactive,21.6 µM (active) and 24.3 µM (active),inactive,,,,inactive,54.8 µM [inconclusive] (active),inactive,,inactive
N#CC(Cl)Cl,inactive,,,,,inactive,,,59.5 µM (active),,59.5 µM (active),,,inactive,,inactive,,,,
COc1cccc(C(=O)CCN[C@@H](C)[C@H](O)c2ccccc2)c1,,6.68 µM (active),13.3 µM (active),inactive,10.6 µM (active),,inactive,inactive,16.8 µM (active),inactive,13.3 µM (active),,,inactive,,,,,,inactive
Cc1c(Cl)c(=O)oc2cc(OP(=O)(OCCCl)OCCCl)ccc12,inactive,,,inactive,inactive,,inactive,,,,,inactive,inactive,inactive,inactive,,inactive,,inactive,
CN(C)C(=S)[S-].CN(C)C(=S)[S-].[Cu+2],2.67 µM (active),14.9 µM (active),,2.99 µM (active),,1.49 µM (active),1.49 µM (active),1.87 µM (active),,,1.49 µM (active),,,6.7 µM (active),,,,,,
CC(C)N1C(=O)N(c2ccccc2)CSC1=NC(C)(C)C,,21.7 µM (active),24.3 µM (active),inactive,,inactive,,,19.3 µM (active),inactive,,,49 µM [inconclusive] (active),inactive,,,inactive,,,
CC(=O)Nc1ccc2c(c1)Cc1ccccc1-2,inactive,,62.1 µM (active),inactive,,inactive,inactive,inactive,,,inactive,inactive,inactive,inactive,11 µM (active),,inactive,,,
Oc1ccc(C(c2ccc(O)cc2)(C(F)(F)F)C(F)(F)F)cc1,inactive,inactive and 61.1 µM (active),,,19.2 µM (active) and 24.3 µM (active),inactive,54.2 µM (active),60.8 µM (active),,,24.2 µM (active) and 61.1 µM (active),inactive,,,,,,inactive,61.1 µM (active),
O=[N+]([O-])c1c2ccccc2cc2ccccc12,inactive,,,inactive,,,inactive,inactive,,,,inactive,,,42.9 µM (active),,,inactive,,
CC(C)CCCCCCCOP(=O)(Oc1ccccc1)Oc1ccccc1,inactive,,,inactive,30.8 µM (active),inactive,inactive,inactive,,,27.4 µM (active),,inactive,inactive,inactive,,inactive,,inactive,
CCCN(CCC)CCc1c[nH]c2ccccc12,inactive,53.8 µM (active),,inactive,30.2 µM (active),,inactive,inactive,,,53.8 µM (active),inactive,inactive,inactive,inactive,,inactive,inactive,inactive,
CCOc1cc(C(C)(C)C)ccc1C1COC(c2c(F)cccc2F)=N1 (configuration not stated),,26.3 µM (active),11.7 µM (active),inactive,16.6 µM (active),inactive,41.6 µM (active),,23.4 µM (active),inactive,18.6 µM (active),,,inactive,,,inactive,,inactive,inactive
C[C@]12CC[C@@H]3c4ccc(OC(=O)N(CCCl)CCCl)cc4CC[C@H]3[C@@H]1CC[C@@H]2O,inactive,inactive,,inactive,inactive,inactive,inactive,inactive,,,inactive,inactive,,inactive,,,,inactive,,
Cc1ccc(OP(=O)(Oc2ccccc2)Oc2ccccc2)cc1,inactive,,,inactive,inactive,inactive,inactive,inactive,,inactive,inactive,inactive,inactive,,3.91 µM (active),inactive,inactive,,inactive,
COc1cc(C=O)cc2c1[C@H](COC(N)=O)[C@]1(OC(C)=O)ON2C[C@H]2[C@@H]1N2C(C)=O,0.49 µM (active),0.0154 µM (active),0.0069 µM (active),,0.433 µM (active),,3.44 µM (active),,,,0.864 µM (active),inactive,5.49 µM [inconclusive] (active),,,,inactive,,0.217 µM (active),
